Shiga inhibitor: A qHTS for Small Molecule Inhibitors of Shiga Toxin; Vero cells, Shiga toxin protein synthesis inhibition reporter; inhibition, % at 38.7 µM; 290,000 tested, 9.2% active; in the data active means inhibition mostly above about 28%, no sharp cut-off; inactive means mostly below about 43%; further: 0% is about no effect
CHX counter: Cycloheximide Counterscreen for Small Molecule Inhibitors of Shiga Toxin; cell reporter, cycloheximide protein synthesis inhibition counterscreen; max response, %; 300,000 tested, 12% active; AID 2314, 2010; in the data active means max response mostly above about 13%, no sharp cut-off; inactive means mostly below about 14%; further: read at 38.3 µM for the half of the compounds with a filed dose; 0% is about no effect
SARS PLpro yeast: qHTS of Yeast-based Assay for SARS-CoV PLP; S. cerevisiae expressing SARS-CoV PLpro, growth rescue; Potency, µM (series often up to 32.9 µM), without a hit: at the highest dose activity, positive = growth rescue, hits mostly activators; 330,000 tested, 0.19% active; AID 485353, 2010; calls by dose curve; further: potency means the concentration at half of the fitted maximal effect; 0% is about no effect; nearly all actives have a fitted effect of over 55% in size
AMA1 RON2 block: qHTS for Inhibitors of AMA1-RON; Towards Development of Antimalarial Drug Lead: Primary Screen; AlphaScreen AMA1-biotinylated RON2 peptide binding; Potency, µM (highest dose often 58.2 µM), inactives show at the top dose activity change, negative = inhibition, most hits filed as inhibitors; 360,000 tested, 0.2% active; AID 720542, 2013;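 further: potency means the concentration at half of the fitted maximal effect; 0% = vehicle wells and -100% = peptide control; nearly all actives have a fitted effect of over 45% in size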
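AMA1 (3D7) with his tag at 25 nM final met compounds first, then biotinylated RON2 peptide at 25 nM; detection used donor plus acceptor beads, 10 µg/mL apiece, read by AlphaScreen after 30 min at room temperature.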
AmpC inh no detg: qHTS Inhibitors of AmpC Beta-Lactamase (assay without detergent) | 330,000 tested, 0.52% active | P00811 | AmpC nitrocefin hydrolysis, absorbance 480 nm, 0.0001% Triton | Potency, µM (top dose mostly 57.1 µM), without a hit: top-dose activity change, negative = inhibition, most hits filed as inhibitors | AID 485341, 2010;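 further: potency means the concentration at half of the fitted maximal effect; plate controls were no compound for no effect and no enzyme for full effect; nearly all actives have a fitted effect of over 20% in size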
Target sequence (P00811 whole entry, looked up): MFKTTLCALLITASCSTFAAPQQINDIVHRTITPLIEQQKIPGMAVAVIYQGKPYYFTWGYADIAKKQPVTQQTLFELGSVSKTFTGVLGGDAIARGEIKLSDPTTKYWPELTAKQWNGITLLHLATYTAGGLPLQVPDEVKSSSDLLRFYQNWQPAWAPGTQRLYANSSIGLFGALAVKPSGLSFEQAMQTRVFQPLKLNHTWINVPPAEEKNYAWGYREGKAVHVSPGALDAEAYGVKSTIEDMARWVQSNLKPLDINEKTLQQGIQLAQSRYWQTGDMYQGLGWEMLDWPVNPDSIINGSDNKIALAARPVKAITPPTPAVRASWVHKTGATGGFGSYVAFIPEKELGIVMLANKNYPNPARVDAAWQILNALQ
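20 mM phosphate pH 7.0 + 0.01% (detergent screen) or 0.0001% Triton X-100; 5.3 nM AmpC reagent; cpd preinc 15 min RT; nitrocefin (800 uM stock) to start; A480 q20 s × 4 min; Activity was normalised to no-enzyme and no-compound control wells.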
AmpC detergent: qHTS Inhibitors of AmpC Beta-Lactamase (assay with detergent); AmpC hydrolysis of nitrocefin, absorbance 480 nm, 0.01% Triton; 370,000 tested, 0.041% active; P00811; Potency, µM (series often up to 114 µM), for inactives: top-dose activity change, negative = inhibition, hits mostly inhibitors; AID 485294, 2010;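 further: potency means the concentration at half of the fitted maximal effect; 0% = no-compound wells and -100% = no-enzyme wells; nearly all actives have a fitted effect of over 25% in size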
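AmpC (5.3 nM in the dispensed reagent) in 20 mM phosphate pH 7.0 with 0.01% (detergent screen) or 0.0001% Triton X-100 was preincubated with compounds for 15 min at room temperature. Nitrocefin was then added from an 800 uM solution, and hydrolysis was followed at 480 nm.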
Numbers without * were called inactive; u = inconclusive; x = no result shown; + = active, no number; [ ] = dose if it differs, or a comment. This excerpt belongs to a sample that is enriched for hits. Unless noted, the call rests on the fitted dose curve; in most records, active means well fitted curve in the direction sought with a large enough effect; inconclusive means small, poorly fitted or top-dose-only effect, or another doubt; inactive means no such curve, though single readings can be large; an effect the other way counts as inactive or inconclusive.

SMILES | Shiga inhibitor | CHX counter | SARS PLpro yeast | AMA1 RON2 block | AmpC inh no detg | AmpC detergent
O=C(CNC(=O)c1ccco1)OCc1ccc(C(=O)Oc2ccccc2)cc1 | 24* | 33* | -17% | 11% | -1% | u
Cc1sc(NC(=O)COc2ccc(C(C)(C)C)cc2)c(C(=O)OC(C)C)c1C | x | x | x | x | x | 0%
Cc1nc2ccccc2c(=O)n1/N=C/c1ccc(N(C)C)cc1 | 27 | 26* | -4% | 0% | 0% | -14%
COC(=O)c1ccccc1NC(=O)CSc1nc(C)cc(C)n1 | -10 | -4 | -1% | 17% | 7% | 2%
C/C(=N\NC(=S)Nc1cc(S(=O)(=O)N2CCOCC2)ccc1Cl)c1ccccc1F | 75* | 59* | -6% | 6% | -45% | -8%
FC(F)(F)c1cnc2c(c1)Nc1ccccc1S2 | 44 | 13* | 8% | -3% | -20% | u
CC(=O)c1c(O)cc(C)n(Cc2ccccc2)c1=O | x | x | x | 3% | x | x
Cc1cccc2sc(NNC(=O)c3ccc(S(=O)(=O)N4CCCC(C)C4)cc3)nc12 (stereo not given) | 16 | 3 | 8.9µM* | 52% | -27% | u
Cc1nc(SCc2ccccc2F)c2oc3ccccc3c2n1 | 7 | 9 | 1% | -24% | -6% | -5%
Cc1cc(C)cc(NC(=O)C2CCCCN2S(=O)(=O)c2ccccc2)c1 (stereo not given) | x | x | x | -6% | x | x
COc1ccc(C(=O)N2CCNC(=O)C2CC(=O)Nc2ccc(C)c(C)c2)cc1 (stereo not given) | -17 | 0 | -1% | 12% | 45% | 0%
O=C(COc1cccnc1[N+](=O)[O-])Nc1c(Cl)cccc1Cl | x | x | -3% | 17% | -23% | x
CC(=O)c1ccc(NC(=O)COc2ccccc2-c2nc(C)no2)cc1 | x | x | x | x | x | -4%
CC(C)=CC(=O)N1CCC(n2nccc2NC(=O)CCc2ccccc2)CC1 | -12 | 1 | -2% | 6% | 1% | -13%
Cc1cccc(C(=O)OC(C)CN2CCOCC2)c1 (stereo not given) | 69 | 28* | -4% | 12% | 15% | 6%
CC(=O)NC1c2ccccc2C(=O)N1Cc1ccccc1 (stereo not given) | -6 | 1 | -2% | 6% | -2% | -2%
Cc1cc(C(=O)COc2cccnc2[N+](=O)[O-])c(C)n1Cc1cccs1 | 147* | 43* | -1% | -24% | -27% | -13%
O=[N+]([O-])c1ccc(/C=C/c2ccc3cccc([N+](=O)[O-])c3n2)cc1 | 24 | 22* | 18% | u | -34% | -1%
O=C(Nc1ccc2c(c1)CCC2)Nc1ccccc1F | 64* | 47* | -5% | 18% | -58% | 0%
O=[N+]([O-])c1ccc(N2CCCCC2)c(Cl)c1N1CCCCC1 | -18 | -4 | -4% | -29% | -26% | -4%
CCNC(=S)NNC(=O)c1c(Cl)c(C)nn1C | -2 | -2 | 3% | 29% | -22% | -8%
COc1ccc(CCNC(=S)NC(=O)c2ccccc2)cc1C | 17 | 8.4* | -1% | 37% | 11µM* | -6%
Cc1ccnc(NC(=O)CCS(=O)(=O)c2ccccc2)c1 | 36 | 18* | u | 1% | -6% | -3%
Fc1ccc(CSc2nnc(-c3ccco3)o2)cc1 | 59* | 46* | -3% | -1% | -14% | -11%
CC(CN1CCCCC1)OC(=O)/C=C/c1ccccc1 (stereo not given) | 32 | 8 | -2% | -5% | -8% | -7%
SMILES | Shiga inhibitor | CHX counter | SARS PLpro yeast | AMA1 RON2 block | AmpC inh no detg | AmpC detergent
CN(C)c1ccc(/C=N/n2c(-c3cccnc3)n[nH]c2=S)cc1 | -14 | -3 | -1% | u | -21% | u
O=[N+]([O-])c1ccccc1CNCCc1ccc(F)cc1 | 68* | 40* | -1% | -26% | -19% | -5%
CCc1ccc(/C=C/C(=O)C2C(=O)c3ccccc3C2=O)cc1 | 54 | 12 | -13% | 11% | -53% | 2%
CN(C)c1ccc(CNc2ccc3c(c2)ncn3C(C)(C)C)cc1 | 58* | 28* | 0% | u | 59% | -2%
CCOc1cc(C(=O)CCC(=O)OCC(=O)Nc2ccc(C)c(S(=O)(=O)N(C)C)c2)ccc1O | 14 | 17 | 2% | -4% | -4% | -1%
CCCn1cnc2cc(NCc3ccc(OC)cc3OC)ccc21 | x | x | x | x | x | 21%
CS(=O)(=O)Nc1cccc(C(=O)CC2(O)C(=O)Nc3ccccc32)c1 (stereo not given) | -8 | -2 | 6% | 6% | -15% | -13%
CCOc1ccc(NC(=O)C2CC(=O)N(C(C)C)C2)cc1 (stereo not given) | 8 | -3 | -3% | -9% | 1% | 1%
CNc1nc(N2CCc3ccccc32)ncc1F | 105* | 39* | -6% | -8% | -8% | 0%
CC(C)n1nnnc1SCC(=O)Nc1ccc2c(c1)OCCO2 | 117* | 57* | 1% | x | 74% | u
Cc1cc(C(=O)NCCCC(=O)O)c(C)o1 | -13 | -3 | -6% | 14% | -13% | 2%
Cc1ccc(S(=O)(=O)N2c3ccccc3OCC2c2ccccc2)cc1 (stereo not given) | 2 | 10 | -9% | 1% | -23% | -5%
O=C(COC(=O)c1ccccc1Cl)NCCC1=CCCCC1 | 83* | 31* | -12% | 22% | -1% | 5%
COc1ccc(-n2ncc3c(NCc4cccs4)ncnc32)cc1 | 145* | 38* | -4% | 3% | -35% | 1%
O=C(COc1ccc(Cl)cc1Cl)Nc1ccc(C(=O)Nc2ccccc2C(=O)O)cc1 | 45 | 35* | 3% | -14% | -10% | u
O=C(NCCc1ccccc1)c1cc(S(=O)(=O)N2CCOCC2)ccc1F | 45 | 19* | 0% | 5% | -9% | 0%
COc1ccccc1NS(=O)(=O)c1cccc(NC(=O)c2ccc3ccccc3n2)c1 | 76 | 17* | 17% | -26% | -30% | -10%
CCc1ccc(N(C(=O)c2ccco2)C(C(=O)NC2CCCC2)c2ccncc2)cc1 (stereo not given) | 74* | 15* | -3% | 0% | 18% | 2%
CC(CN1CCOCC1)OC(=O)c1cccc(Br)c1 (stereo not given) | 21 | -2 | -6% | -1% | -5% | u
O=C(N/N=C/c1cccnc1)NC12CC3CC(CC(C3)C1)C2 | -4 | 9 | 0% | -19% | -7% | 2%
N#Cc1cccc(NC(=O)Cc2ccccc2)c1 | 30 | 9 | 1% | 5% | -6% | 0%
COc1ccc(OC)c(-c2csc(NC(=O)CSc3ccccc3)n2)c1 | 11 | 1 | -17% | 10%[2.32 µM] | -48% | 5%
CC(=O)Nc1ccccc1NC(=O)C/C(C)=N/NC(=O)c1ccccn1 | 61* | 38* | 0% | 60% | 2% | -1%

Compound activity from PubChem.
